# Laboratory results: the supplement of paper PMC11624193, “Coupling cellular drug-target engagement to downstream pharmacology with CeTEAM” (Nature Communications, 2024)
# Values without a mark were called inactive.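 Rule for the calls: active = log2 fold change beyond 2 SD from the library mean after excluding viability outliers; inactive = within 2 SD.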
# Target: PARP1 L713F-nLuc biosensor (HCT116) (UniProt P09874)
# Experiment: PARP1 L713F-nLuc/akaLuc ratio relative to DMSO control (biosensor stabilization) (fold change); higher = more PARP1 biosensor stabilization (target engagement / stabilizer), active = hit call of the paper
# Settings: stock concentration (mM; final µM = stock mM x 1): 2; 24 h
# Chain of PARP1 L713F-nLuc biosensor (HCT116) (P09874 whole entry L713F, looked up): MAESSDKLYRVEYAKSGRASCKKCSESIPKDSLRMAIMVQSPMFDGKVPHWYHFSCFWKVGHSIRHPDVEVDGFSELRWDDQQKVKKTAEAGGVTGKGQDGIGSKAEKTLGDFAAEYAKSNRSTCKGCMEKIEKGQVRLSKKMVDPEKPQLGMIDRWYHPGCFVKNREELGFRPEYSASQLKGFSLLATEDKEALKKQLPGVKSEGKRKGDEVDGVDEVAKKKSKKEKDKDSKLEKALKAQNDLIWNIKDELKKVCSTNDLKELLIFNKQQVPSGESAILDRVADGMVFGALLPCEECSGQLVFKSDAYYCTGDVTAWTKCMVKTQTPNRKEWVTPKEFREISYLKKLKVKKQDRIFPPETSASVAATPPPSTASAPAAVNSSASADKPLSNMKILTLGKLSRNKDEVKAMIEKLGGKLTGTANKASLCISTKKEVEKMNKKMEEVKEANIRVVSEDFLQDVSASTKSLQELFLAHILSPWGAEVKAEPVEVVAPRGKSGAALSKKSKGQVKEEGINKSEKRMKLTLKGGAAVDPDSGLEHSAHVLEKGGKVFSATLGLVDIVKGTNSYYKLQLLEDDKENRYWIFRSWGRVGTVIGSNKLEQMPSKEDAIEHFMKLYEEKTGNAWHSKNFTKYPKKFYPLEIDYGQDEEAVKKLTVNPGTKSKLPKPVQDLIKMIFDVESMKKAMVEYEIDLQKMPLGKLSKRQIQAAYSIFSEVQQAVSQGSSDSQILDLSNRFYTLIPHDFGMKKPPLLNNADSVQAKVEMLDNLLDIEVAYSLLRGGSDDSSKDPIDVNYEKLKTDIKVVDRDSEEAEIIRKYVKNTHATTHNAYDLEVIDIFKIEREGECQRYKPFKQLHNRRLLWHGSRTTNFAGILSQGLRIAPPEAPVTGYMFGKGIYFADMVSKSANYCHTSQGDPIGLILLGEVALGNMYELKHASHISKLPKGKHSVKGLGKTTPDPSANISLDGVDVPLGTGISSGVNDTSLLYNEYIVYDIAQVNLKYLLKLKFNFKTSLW
compound,measurement,value
CC(=O)c1c(O)c(C)c(O)c(Cc2c(O)c3c(c(C(=O)/C=C/c4ccccc4)c2O)OC(C)(C)C=C3)c1O [Rottlerin],PARP1 L713F-nLuc/akaLuc ratio,0.628
